Several values for one entry are separate records, joined by “and”; a condition that tells them apart may be missing. Equal values may be shown once. For some assays here: Results with a measured potency or affinity are listed apart.
Tests used:
Design in all cases: scale not given: direction of the effect not stated beside the values
[1] = biological target: Protein translocase subunit SecA (Escherichia coli (strain K12)) (UniProt P10408); test: Assay to Identify E. coli SecA ATPase Inhibitors; format: functional; conditions: 30 µM
[2] = biological target: T1, Ubiquitin-activating enzyme e1, putative (Leishmania donovani (strain BPK282A1)) (UniProt E9BSI1); test: Leishmania donovani Ubiquitin Activating Enzyme (LdE1); format: functional; conditions: 30 µM
T1 sequence (whole entry): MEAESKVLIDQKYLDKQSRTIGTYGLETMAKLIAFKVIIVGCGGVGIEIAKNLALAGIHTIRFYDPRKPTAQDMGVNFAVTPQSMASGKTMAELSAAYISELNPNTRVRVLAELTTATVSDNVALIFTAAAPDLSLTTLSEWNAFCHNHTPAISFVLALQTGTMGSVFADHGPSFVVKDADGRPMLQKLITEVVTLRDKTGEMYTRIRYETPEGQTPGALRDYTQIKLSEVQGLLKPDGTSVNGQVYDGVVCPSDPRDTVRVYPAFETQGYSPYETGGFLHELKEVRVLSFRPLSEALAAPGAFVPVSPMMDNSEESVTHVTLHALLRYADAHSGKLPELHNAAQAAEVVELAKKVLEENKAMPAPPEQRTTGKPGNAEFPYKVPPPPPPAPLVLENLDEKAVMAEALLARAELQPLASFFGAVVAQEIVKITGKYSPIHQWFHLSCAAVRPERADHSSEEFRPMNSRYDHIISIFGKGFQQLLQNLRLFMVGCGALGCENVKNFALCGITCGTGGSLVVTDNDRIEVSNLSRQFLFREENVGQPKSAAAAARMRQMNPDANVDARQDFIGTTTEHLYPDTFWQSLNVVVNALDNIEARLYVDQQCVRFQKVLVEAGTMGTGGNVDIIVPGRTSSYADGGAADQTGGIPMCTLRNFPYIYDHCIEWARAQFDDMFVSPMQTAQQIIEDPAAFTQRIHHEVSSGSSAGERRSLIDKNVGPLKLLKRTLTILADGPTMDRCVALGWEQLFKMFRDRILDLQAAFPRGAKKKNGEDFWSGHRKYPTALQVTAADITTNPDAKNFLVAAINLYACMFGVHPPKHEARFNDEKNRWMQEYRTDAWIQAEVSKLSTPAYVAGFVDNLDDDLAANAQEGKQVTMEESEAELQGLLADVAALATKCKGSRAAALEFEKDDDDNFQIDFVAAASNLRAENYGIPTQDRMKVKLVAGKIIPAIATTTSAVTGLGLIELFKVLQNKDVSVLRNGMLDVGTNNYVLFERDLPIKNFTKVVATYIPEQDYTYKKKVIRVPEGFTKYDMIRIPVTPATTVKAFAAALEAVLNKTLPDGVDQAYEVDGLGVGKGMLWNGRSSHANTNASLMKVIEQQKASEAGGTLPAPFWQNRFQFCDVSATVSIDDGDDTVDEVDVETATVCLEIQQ

[3] = biological target: AMP-activated protein kinase, AMPK (Homo sapiens) (UniProt P54646+O43741+P54619+Q9UGJ0+Q9Y478+Q13131+Q9UGI9); test: AMP-dependent Kinase enzyme assay. An in vitro enzyme assay that detects ADP turnover that is directly proportional to AMPK activity. This uses naive AMPK that is activated during the assay with MK-8722; format: functional; conditions: 30 µM
[4] = biological target: Sialic acid-binding Ig-like lectin 9 (Homo sapiens) (UniProt Q9Y336); test: Hs-Siglec9 ALPHAscreen SOP 20170721; conditions: 10 µM
Trypanosoma cruzi = test: Trypanosoma cruzi phosphomannomutase and mannose-1-phosphate guanylyltransferase assay; format: functional; conditions: 10 µM
[5] = biological target: T2, Arginase-2, mitochondrial (Homo sapiens) (UniProt P78540); test: in vitro enzyme assay to detect the production of urea directly proportional to the activity of Arginase II; format: functional; conditions: 33.3 µM; also: in the data most compounds retested in dose-response had high values
T2 sequence (whole entry): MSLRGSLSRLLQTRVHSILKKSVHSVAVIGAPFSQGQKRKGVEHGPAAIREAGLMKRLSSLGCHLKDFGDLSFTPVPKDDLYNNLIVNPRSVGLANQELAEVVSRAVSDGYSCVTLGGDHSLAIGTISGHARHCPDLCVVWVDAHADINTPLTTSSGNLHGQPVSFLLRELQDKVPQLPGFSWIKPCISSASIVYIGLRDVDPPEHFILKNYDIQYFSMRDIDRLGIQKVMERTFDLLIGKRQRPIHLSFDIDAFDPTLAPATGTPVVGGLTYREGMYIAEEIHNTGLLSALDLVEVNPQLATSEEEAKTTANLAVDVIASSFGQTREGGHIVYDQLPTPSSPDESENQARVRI

[6] = biological target: T3, Proteasome subunit beta (Trypanosoma cruzi) (UniProt O96673); test: Trypanosoma cruzi proteasome chymotrypsin-like activity (TcProtChymo) assay.; also: in the data most compounds retested in dose-response had high values; format: functional; conditions: 9.37 µM
T3 sequence (whole entry): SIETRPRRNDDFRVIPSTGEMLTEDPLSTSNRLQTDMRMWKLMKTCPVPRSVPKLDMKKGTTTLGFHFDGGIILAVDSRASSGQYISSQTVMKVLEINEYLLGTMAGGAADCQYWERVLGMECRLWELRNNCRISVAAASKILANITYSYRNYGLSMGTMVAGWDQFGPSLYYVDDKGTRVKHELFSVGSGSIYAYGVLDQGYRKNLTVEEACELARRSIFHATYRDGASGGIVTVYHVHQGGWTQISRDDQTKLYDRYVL

Homo sapiens = species: Homo sapiens; test: To identify inhibition of the IFN signalling (Jak-Stat) pathway via expression of an eGFP reporter gene under the control of an IFN-stimulated response element (ISRE) containing MxA promoter.; format: functional; conditions: 30 µM
[7] = biological target: T4, Tyrosyl-tRNA synthetase, putative (Trypanosoma cruzi (strain CL Brener)) (UniProt Q4DSP6); test: Trypanosoma cruzi tyrosyl tRNA synthetase (TcYRS) _High Tyrosine SOP; format: functional; conditions: 30 µM; also: in the data most compounds retested in dose-response had high values
T4 sequence (whole entry): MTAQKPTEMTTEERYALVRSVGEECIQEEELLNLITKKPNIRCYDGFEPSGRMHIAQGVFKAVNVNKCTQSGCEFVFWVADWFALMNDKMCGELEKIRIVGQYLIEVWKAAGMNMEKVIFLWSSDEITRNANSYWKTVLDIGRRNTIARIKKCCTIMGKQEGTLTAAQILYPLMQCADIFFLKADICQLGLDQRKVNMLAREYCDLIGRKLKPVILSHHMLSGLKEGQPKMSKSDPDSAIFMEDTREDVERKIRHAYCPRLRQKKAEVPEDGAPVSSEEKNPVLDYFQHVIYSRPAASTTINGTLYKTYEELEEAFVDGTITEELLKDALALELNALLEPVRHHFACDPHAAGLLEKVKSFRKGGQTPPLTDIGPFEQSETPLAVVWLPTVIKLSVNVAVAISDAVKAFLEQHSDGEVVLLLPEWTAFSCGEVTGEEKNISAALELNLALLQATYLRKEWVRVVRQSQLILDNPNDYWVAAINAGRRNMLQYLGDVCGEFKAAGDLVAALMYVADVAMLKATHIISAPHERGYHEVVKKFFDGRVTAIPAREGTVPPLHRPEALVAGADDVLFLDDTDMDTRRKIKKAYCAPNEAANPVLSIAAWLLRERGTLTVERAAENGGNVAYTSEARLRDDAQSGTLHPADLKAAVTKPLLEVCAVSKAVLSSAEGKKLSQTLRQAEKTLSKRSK

[8] = biological target: T4, Tyrosyl-tRNA synthetase, putative (Trypanosoma cruzi (strain CL Brener)); test: Trypanosoma cruzi tyrosyl tRNA synthetase (TcYRS) SOP; format: functional; conditions: 30 µM
[9] = biological target: Chromo domain-containing protein 1 (Saccharomyces cerevisiae (strain ATCC 204508 / S288c) (Baker's yeast)) (UniProt P32657); test: ScCHD-1 Enzyme Inhibition Assay; format: functional; conditions: 30 µM; also: in the data most compounds retested in dose-response had high values
N/A = test: Trypanosoma cruzi proteasome luciferase counter-screen; format: functional; conditions: 9.37 µM

Sialic acid-binding Ig-like lectin 9 (Homo sapiens), sequence (Q9Y336 whole entry): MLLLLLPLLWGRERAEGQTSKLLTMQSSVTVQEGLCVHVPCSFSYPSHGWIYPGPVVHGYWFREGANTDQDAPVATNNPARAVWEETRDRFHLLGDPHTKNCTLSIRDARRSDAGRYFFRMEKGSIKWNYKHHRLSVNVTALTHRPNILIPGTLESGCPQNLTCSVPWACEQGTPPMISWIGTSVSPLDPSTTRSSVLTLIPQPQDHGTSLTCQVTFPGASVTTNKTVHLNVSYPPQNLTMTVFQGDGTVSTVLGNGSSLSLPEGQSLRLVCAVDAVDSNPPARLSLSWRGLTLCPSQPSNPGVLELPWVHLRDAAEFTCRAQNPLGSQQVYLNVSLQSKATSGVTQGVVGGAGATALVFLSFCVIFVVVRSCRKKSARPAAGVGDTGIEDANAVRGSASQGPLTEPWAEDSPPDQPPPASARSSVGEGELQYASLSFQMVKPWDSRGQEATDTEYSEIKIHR
Protein translocase subunit SecA (Escherichia coli (strain K12)), sequence (P10408 whole entry): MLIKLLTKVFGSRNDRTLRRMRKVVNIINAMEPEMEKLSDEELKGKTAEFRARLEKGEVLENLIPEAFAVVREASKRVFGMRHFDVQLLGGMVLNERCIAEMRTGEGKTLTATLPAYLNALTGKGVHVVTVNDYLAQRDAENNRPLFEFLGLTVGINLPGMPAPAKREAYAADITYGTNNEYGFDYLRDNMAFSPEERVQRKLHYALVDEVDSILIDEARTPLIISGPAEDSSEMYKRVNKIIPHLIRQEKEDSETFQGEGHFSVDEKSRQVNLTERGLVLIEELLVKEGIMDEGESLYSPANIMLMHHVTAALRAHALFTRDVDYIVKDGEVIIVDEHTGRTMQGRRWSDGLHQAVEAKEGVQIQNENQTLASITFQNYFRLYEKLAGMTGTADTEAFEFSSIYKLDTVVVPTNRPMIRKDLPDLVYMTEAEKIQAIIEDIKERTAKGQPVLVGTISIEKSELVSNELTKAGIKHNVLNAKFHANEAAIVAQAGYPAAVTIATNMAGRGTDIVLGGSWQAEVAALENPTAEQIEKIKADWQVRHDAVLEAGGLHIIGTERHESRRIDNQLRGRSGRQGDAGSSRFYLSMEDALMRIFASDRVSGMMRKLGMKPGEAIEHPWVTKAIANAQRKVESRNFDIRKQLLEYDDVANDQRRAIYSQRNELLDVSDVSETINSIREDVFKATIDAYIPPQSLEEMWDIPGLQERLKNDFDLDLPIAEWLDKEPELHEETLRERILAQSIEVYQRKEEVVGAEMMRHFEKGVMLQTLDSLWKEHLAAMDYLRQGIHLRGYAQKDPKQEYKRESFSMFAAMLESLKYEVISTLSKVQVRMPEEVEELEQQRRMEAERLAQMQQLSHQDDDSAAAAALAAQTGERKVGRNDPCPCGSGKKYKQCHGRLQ
Chromo domain-containing protein 1 (Saccharomyces cerevisiae (strain ATCC 204508 / S288c) (Baker's yeast)), sequence (P32657 whole entry, the tested form may be a part): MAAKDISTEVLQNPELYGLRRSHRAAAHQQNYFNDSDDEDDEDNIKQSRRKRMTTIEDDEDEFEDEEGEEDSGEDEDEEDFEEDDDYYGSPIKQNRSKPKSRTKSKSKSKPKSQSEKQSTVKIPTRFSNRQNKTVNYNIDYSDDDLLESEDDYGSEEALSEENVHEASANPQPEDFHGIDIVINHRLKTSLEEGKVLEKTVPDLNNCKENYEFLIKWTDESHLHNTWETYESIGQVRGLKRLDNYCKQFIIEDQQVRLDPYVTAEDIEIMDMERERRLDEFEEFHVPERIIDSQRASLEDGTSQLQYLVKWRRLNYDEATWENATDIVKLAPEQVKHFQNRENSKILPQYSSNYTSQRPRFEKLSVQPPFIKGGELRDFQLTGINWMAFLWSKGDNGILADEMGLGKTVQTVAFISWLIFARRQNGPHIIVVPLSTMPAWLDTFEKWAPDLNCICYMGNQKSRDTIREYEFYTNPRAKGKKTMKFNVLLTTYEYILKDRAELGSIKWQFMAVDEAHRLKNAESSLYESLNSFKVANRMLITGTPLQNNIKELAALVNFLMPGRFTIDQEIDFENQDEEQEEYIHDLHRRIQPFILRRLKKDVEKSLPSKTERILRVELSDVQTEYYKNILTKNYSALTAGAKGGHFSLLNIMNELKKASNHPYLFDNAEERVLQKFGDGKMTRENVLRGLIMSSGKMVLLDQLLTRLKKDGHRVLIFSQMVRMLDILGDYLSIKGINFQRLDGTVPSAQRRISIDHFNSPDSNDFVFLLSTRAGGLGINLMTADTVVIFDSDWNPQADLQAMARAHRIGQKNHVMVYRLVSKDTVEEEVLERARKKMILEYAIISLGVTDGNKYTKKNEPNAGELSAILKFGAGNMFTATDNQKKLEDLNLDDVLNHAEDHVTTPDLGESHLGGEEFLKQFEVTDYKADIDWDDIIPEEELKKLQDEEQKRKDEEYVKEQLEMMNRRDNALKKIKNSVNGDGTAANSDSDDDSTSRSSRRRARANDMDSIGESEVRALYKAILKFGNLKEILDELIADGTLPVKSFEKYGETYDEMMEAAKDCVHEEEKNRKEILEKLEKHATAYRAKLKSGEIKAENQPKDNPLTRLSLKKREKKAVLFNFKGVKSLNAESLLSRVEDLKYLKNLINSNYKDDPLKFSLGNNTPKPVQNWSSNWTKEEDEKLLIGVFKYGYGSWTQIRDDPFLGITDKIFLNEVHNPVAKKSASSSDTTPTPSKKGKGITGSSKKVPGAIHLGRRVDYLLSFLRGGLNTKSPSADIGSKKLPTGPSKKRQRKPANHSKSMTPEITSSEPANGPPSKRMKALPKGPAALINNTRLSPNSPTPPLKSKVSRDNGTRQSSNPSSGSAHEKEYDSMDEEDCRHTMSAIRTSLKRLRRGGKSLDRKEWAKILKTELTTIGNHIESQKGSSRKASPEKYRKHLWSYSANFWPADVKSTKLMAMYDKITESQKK

Row | Structure (SMILES) | Percent Effect [1] [%] | Percent Effect [2] [%] | Percent Effect [3] [%] | Percent Effect [4] [%] | Percent Effect (Trypanosoma cruzi) [%] | Percent Effect [5] [%] | Percent Effect [6] | Percent Effect (Homo sapiens) [%] | Percent Effect [7] [%] | Percent Effect [8] [%] | Percent Effect [9] [%] | Percent Effect (N/A)
1 | c1ccc(Cn2cc3c(n2)C(COCC2CC2)OCC3)nc1 (centres undefined) | 3.09 | 10.4 | -0.118 | -14.8 | -4.24 | 3.23 | 12.4% | 8.69 | 1.06 | 6.41 | -7.74 | 
2 | COCCN1CCCN(C(=O)NC(C)Cn2cccn2)CC1 (centres undefined) | 0.234 | 15.6 |  | -4.18 | -8.77 | 4.3 | 10.9% | 14.4 | 5.88 | 11.8 | -2.79 | 
3 | Cc1ccoc1C(=O)N1CCOCC2(CCN(c3ncccn3)C2)C1 (centres undefined) | -3.09 | 5.41 | -4.43 | 21.7 | 5.57 | 13.2 | 9.01% | 10.4 | 7.53 | 21 | -6.03 | 
4 | Cc1nc(C)c(C(=O)OCCNc2ncccc2C#N)s1 | -3.81 | 10.4 |  | 12.8 | -7.09 | 1.02 | 71.6% and 65.6% and 62.3% | 32.9 | 2.94 | 9.41 | 0.0387 | 28.5% and 30.6%
5 | CCS(=O)(=O)c1ccc(N2CCC(NC(=O)CCC(C)C)CC2)cc1 | -1.62 | 10.7 | -6.1 | 12.2 | 6.13 | 16.1 | 6.8% | 27.1 | 6.01 | 8.64 | -4.64 | 
6 | CCCN(CC)C(=O)c1cc2c(c3ccccc3n2C)n1C(=O)N(C)C | -6.54 | 11.7 |  | 4.77 | 0.292 | 4.05 | 6.27% | -7.65 | 6.84 | 10.3 | -0.293 | 
7 | Cc1cc(C)n(CC2CCCN2CCCS(N)(=O)=O)n1 (centres undefined) | -1.45 | 10.3 |  | -5.77 | 7.61 | 4.1 | 18.3% | 20.4 | 3.35 | 18.1 | -2.57 | 
